Test results reported in PubChem BioAssay AID1159580 (chemical genetic matrix, 2015).
Where “and” joins values, the source holds several entries; their conditions need not be identical. Equal entries are not always repeated. Among all 5,500 compounds or so, about 2,000 (36%) were called active. Not shown: some 18% with an inconclusive outcome. Cut-off read from the data, not from the text of the source: active = normalized growth mostly below about 0.91 (no sharp cut-off); inconclusive = no clear call, values can overlap the other calls; inactive = mostly above about 0.92. The list shows a part of the results.

Assay: chemical genetic growth profiling, strain panel (AID 1159580);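 note: tested at 20 µM; growth read once vehicle control cultures reached saturation at 30 °C; 1 = growth at the plate median or of vehicle wells; lower values mean less growth of the strain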
Conditions: S. cerevisiae deletion strains, growth OD

Measured: normalized growth

Oc1ccc2c(c1)OCC1(O)Cc3cc(O)c(O)cc3C21 (stereo unspecified)
inactive: locus YAL021C, strain ccr4, active compounds read low 1.03 | locus YAL026C, strain drs2, active compounds read low 1.03 | locus YAL030W, strain snc1, active compounds read low 1.02 | locus YBL061C, strain skt5, active compounds read low 1.03 | locus YBR009C, strain hhf1, active compounds read low 1.01 | locus YBR021W, strain FUR4, active compounds read low 1.04 | locus YBR023C, strain chs3, active compounds read low 1.03 | locus YBR171W, strain sec66, active compounds read low 1.04 | locus YBR229C, strain ROT2, active compounds read low 1.01 | locus YBR231C, strain swc5, active compounds read low 1.01 | locus YBR279W, strain paf1, active compounds read low 1.02 | locus YCL011C, strain gbp2, active compounds read low 1.03 | locus YCL016C, strain dcc1, active compounds read low 1.03 | locus YCL029C, strain bik1, active compounds read low 1.01 | locus YCL061C, strain MRC1, active compounds read low 1.02 | locus YCL069W, strain vba3, active compounds read low 1.03 | locus YCR088W, strain abp1, active compounds read low 1.02 | locus YDL005C, strain med2, active compounds read low 1.03 | locus YDL035C, strain GPR1, active compounds read low 1.03 | locus YDL040C, strain nat1, active compounds read low 1.02 | locus YDL074C, strain BRE1, active compounds read low 0.936 | locus YDL101C, strain DUN1, active compounds read low 0.958 | locus YDL185W, strain tfp1, active compounds read low 0.964 | locus YDL192W, strain arf1, active compounds read low 1.01 | locus YDR001C, strain nth1, active compounds read low 1.03 | locus YDR069C, strain doa4, active compounds read low 1.01 | locus YDR101C, strain arx1, active compounds read low 1.07 | locus YDR137W, strain rgp1, active compounds read low 1.15 | locus YDR150W, strain NUM1, active compounds read low 1 | locus YDR159W, strain sac3, active compounds read low 1.05 | locus YDR162C, strain NBP2, active compounds read low 0.976 | locus YDR195W, strain ref2 1.02 | locus YDR297W, strain sur2, active compounds read low 1.02 | locus YDR318W, strain mcm21, active compounds read low 0.98 | locus YDR334W, strain swr1, active compounds read low 1.03 | locus YDR335W, strain msn5, active compounds read low 1.01 | locus YDR388W, active compounds read low 0.978 | locus YDR392W, strain spt3, active compounds read low 1.03 | locus YDR502C, strain sam2, active compounds read low 0.996 | locus YEL003W, strain gim4, active compounds read low 1.02 | locus YEL037C, strain rad23, active compounds read low 1.02 | locus YEL061C, strain CIN8 (second series), active compounds read low 1.04 | locus YER015W, strain faa2, active compounds read low 1.01 | locus YER016W, strain bim1, active compounds read low 1.03 | locus YER110C, active compounds read low 0.996 | locus YER111C, strain swi4, active compounds read low 1.03 | locus YER155C, strain BEM2 (second series), active compounds read low 1.03 | locus YER155C, strain BEM2, active compounds read low 1.04 | locus YER167W, strain BCK2, active compounds read low 1.04 | locus YFR010W, strain ubp6, active compounds read low 1.02 | locus YGL078C, strain dbp3, active compounds read low 0.986 | locus YGL086W, strain mad1, active compounds read low 0.996 | locus YGL167C, strain pmr1, active compounds read low 1.02 | locus YGL173C, strain kem1, active compounds read low 1.03 | locus YGL227W, strain vid30, active compounds read low 1.04 | locus YGL240W, strain doc1, active compounds read low 1.02 | locus YGL248W, strain PDE1, active compounds read low 0.989 | locus YGL253W, strain hxk2, active compounds read low 1.02 | locus YGR078C, strain PAC10, active compounds read low 0.977 | locus YGR135W, strain pre9, active compounds read low 0.945 | locus YGR229C, strain SMI1, active compounds read low 0.968 | locus YGR252W, strain gcn5, active compounds read low 1.06 | locus YHR013C, strain ard1, active compounds read low 1.07 | locus YHR027C, strain rpn1, active compounds read low 1.02 | locus YHR030C, strain SLT2, active compounds read low 0.995 | locus YHR079C, strain IRE1 (second series), active compounds read low 0.993 | locus YHR079C, strain IRE1, active compounds read low 0.992 | locus YHR094C, strain hxt1, active compounds read low 1 | locus YHR129C, strain ARP1, active compounds read low 0.98 | locus YHR142W, strain chs7, active compounds read low 1.05 | locus YHR200W, strain rpn10, active compounds read low 1.01 | locus YIL066C, strain RNR3, active compounds read low 1.03 | locus YIL073C, strain SPO22, active compounds read low 0.964 | locus YIL125W, strain kgd1, active compounds read low 1.01 | locus YIR030C, strain dcg1, active compounds read low 1 | locus YJL092W, strain hpr5, active compounds read low 1.03 | locus YJL095W, strain BCK1 (second series), active compounds read low 1.02 | locus YJL095W, strain BCK1, active compounds read low 0.88 and 0.999 | locus YJL115W, strain asf1, active compounds read low 1.04 | locus YJL129C, strain trk1, active compounds read low 1.09 | locus YJL134W, strain LCB3, active compounds read low 1.01 | locus YJL154C, strain vps35, active compounds read low 1.03 | locus YJL164C, strain tpk1, active compounds read low 1.03 | locus YJL166W, strain qcr8, active compounds read low 1.02 | locus YJL168C, strain set2, active compounds read low 0.983 | locus YJL187C, strain SWE1 (second series), active compounds read low 0.922
